# The list is not random: actives were taken first. Their share in the collection is about 1.3%.
# hERG WT inh = blocks the wildtype human KCNH2 potassium channel | U2OS, BacMam KCNH2, thallium flux FluxOr; active compounds read low | activity change, % at 1.84 µM | 340,000 tested, 0.37% active | AID 720551;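 active = maximum activity change below -70%; inconclusive = maximum activity change between -70% and -50%; inactive = maximum activity change above -50%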
#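 U2OS cells transduced with wild-type KCNH2 virus are loaded with FluxOr dye for 45 min, and thallium flux is measured in kinetic reads before and after stimulation buffer. Rate constants are normalized to DMSO controls.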
# KCNH2 3.1 block = blocks the human KCNH2 3.1 channel isoform; 340,000 tested, 0.95% active; U2OS KCNH2 3.1, thallium flux FluxOr; active compounds read low; AID 720553; activity change, % (tested at about 1.8 µM);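 active = maximum activity change below -70%; inconclusive = maximum activity change from -70% to -50%; inactive = maximum activity change above -50%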;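 also: thallium influx rate constant from kinetic fluorescence after stimulation buffer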
#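 Channel expression came from 3.1 mutant virus (1.77 x 10^8 /mL) applied to suspended U2OS cells for 4 h. Flux was tracked with FluxOr dye plus Red40 quencher, and kinetic rate constants normalized to controls.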
# Rango complex inh = Rango-importin beta binding inhibition. Q14974. Rango CFP/YFP FRET sensor + importin beta, 45 min. Potency, µM (series often up to 92.2 µM). 340,000 tested, 0.031% active; also: nearly all actives have a fitted effect of over 15% in size
# Target sequence (Q14974 whole entry, looked up): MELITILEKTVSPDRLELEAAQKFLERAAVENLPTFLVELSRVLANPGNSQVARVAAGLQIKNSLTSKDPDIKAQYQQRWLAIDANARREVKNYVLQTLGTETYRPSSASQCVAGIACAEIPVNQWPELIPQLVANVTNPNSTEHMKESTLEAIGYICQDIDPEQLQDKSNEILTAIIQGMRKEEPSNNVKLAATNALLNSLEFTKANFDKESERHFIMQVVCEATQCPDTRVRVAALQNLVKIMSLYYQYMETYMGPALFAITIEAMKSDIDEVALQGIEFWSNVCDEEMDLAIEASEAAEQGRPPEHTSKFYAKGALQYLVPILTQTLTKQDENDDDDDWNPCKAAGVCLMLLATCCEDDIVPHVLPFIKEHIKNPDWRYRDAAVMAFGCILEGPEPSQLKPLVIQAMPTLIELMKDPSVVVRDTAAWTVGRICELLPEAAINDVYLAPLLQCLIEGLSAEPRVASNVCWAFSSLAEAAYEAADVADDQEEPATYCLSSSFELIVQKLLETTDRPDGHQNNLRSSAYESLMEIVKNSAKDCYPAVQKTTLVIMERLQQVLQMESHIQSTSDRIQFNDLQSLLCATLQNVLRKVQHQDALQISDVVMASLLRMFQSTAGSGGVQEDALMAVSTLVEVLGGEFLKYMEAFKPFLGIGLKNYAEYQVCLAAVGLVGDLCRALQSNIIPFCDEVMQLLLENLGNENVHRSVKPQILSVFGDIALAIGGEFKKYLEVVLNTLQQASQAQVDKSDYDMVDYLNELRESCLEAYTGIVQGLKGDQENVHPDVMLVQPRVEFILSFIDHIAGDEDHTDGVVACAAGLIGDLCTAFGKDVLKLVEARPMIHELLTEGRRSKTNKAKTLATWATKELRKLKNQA
#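 FRET biosensor (snurportin 1 IBB flanked by EYFP and cerulean), 50 nM, with compound 5 min, then 0.125 microM importin beta in PBS, 1 mM DTT, 0.02% Tween-20, 0.1% BSA. CFP/YFP ratio read after 45 min at room temperature; pre-read flags interference.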
# Rango dissoc inh = prevents RanGTP from dissociating the Rango-importin beta complex; Biochemical FRET Rango-importin beta, RanGTP-induced dissociation; Potency, µM (top dose mostly 46.1 µM); 340,000 tested, 0.071% active; AID 540253; also: nearly all actives have a fitted effect of over 45% in size
#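 FRET read at 45 min, room temperature: inhibitors block the CFP/YFP signal rise when RanGTP (0.6 uM Ran, 2 mM GTP, 0.2 uM RCC1) frees Rango (0.1 uM) from importin beta (0.25 uM). Pre-read after 5 min compound exposure flags interference.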
# Hits are given with their value; – = inactive; ? = inconclusive; · = no result shown. Unless noted, calls follow the shape of the full dose curve.
SMILES,hERG WT inh,KCNH2 3.1 block,Rango complex inh,Rango dissoc inh
CNC(=O)c1c(NC(=O)CCS(=O)(=O)c2ccc(C)cc2)sc(C)c1C,–,–,–,–
CNC(=O)c1ccc(CN(C)CC(=O)Nc2ccccc2C(=O)NC2CC2)cc1,–,-72.5,–,–
O=C(NCC(=O)N(c1cccc(F)c1)C(C(=O)NC1CCCC1)c1cccnc1)c1ccco1 (centres undefined),–,–,–,–
CCC(C)[C@H]1CNCCN1CCC12CC3CC(CC(C3)C1)C2 (some centres undefined),–,-136,–,–
CCOCCCN(C)C1CCN(C(=O)c2oc3ccccc3c2NC(=O)c2ccc(F)cc2)CC1,-81.5,-92.3,–,–
COc1ccc(NC(=O)CCNC(=O)c2ccccc2Cl)cc1S(=O)(=O)N1CCCCC1,–,–,·,·
COc1ccc(-c2ccc3c(c2)S(=O)(=O)c2cccc(C(=O)NC4CCCC4)c2C3=O)cc1OC,–,–,–,–
COc1ccc(CNCCC(c2ccc(OC)cc2)c2ccccc2OC)cc1 (centres undefined),–,-72,–,–
C[C@@]12C(=O)N(c3cccc(F)c3)C(=O)N1[C@@H]1c3ccccc3OC[C@@H]1[C@H]2c1ccccc1,–,–,–,–
O=C(C1CC1)N1c2ccccc2Sc2ccccc21,–,-82.8,–,–
N#Cc1cc([N+](=O)[O-])ccc1Oc1cccc(/C=N/NC(=O)c2cccc(Cl)c2)c1,-77,?,–,–
COc1ccc(/C=C(\NC(=O)c2ccc(C)cc2)C(=O)NCCCn2ccnc2)cc1,?,-92,–,–
CCCC(=O)Nc1ccc(-c2ccc(NC(=O)CCC)cc2)cc1,–,–,–,–
COc1ccc(/C=N/NC(=O)c2ccc(C)cc2)cc1CN1CCN(c2ccc(F)cc2)CC1,-72.1,-107.6,–,–
CCOc1cccc2sc(N(CCCN(C)C)C(=O)c3ccc(S(=O)(=O)N(C)Cc4ccccc4)cc3)nc12,-74,·,–,–
Cc1ccc(NC(=O)C(C)N2CCc3ccccc3C2)cc1 (centres undefined),–,-114.5,–,–
CCOc1ccc(CN2CCN(Cc3cnc(-c4ccccc4)s3)CC2CCO)cc1 (centres undefined),-96,-97,–,–
CN(C)c1cccc(C(=O)OCCCC(=O)c2ccc(F)cc2)c1,–,-130,–,–
CC(NC(=O)c1cccnc1)C(c1cccs1)N1CCOCC1 (centres undefined),–,–,–,–
N#CC1(NC(=O)COC(=O)c2ncc(Cl)c(Cl)c2Cl)CCCCC1,–,-73,–,–
Cc1cc(-n2c(C)cc(C(=O)COc3ccc(F)c(F)c3)c2C)no1,–,–,–,–
O=C(Nc1ccc(Cl)c(Cl)c1)C1CCN(C(=O)c2ccco2)CC1,–,–,–,–
Cc1ccc(C(=O)OCC(=O)NCc2ccc(Cl)cc2Cl)o1,–,–,–,–
CCOP(=O)(OCC)C(NC(=O)c1ccc(OC)cc1)c1ccccc1 (centres undefined),–,-96,–,–
Cc1ccc(SC[C@H](c2ccccc2)N2CCN(C)CCC2=O)cc1,·,·,–,–
SMILES,hERG WT inh,KCNH2 3.1 block,Rango complex inh,Rango dissoc inh
CCOC(=O)c1nn(-c2ccccc2)c(=O)cc1SC(C)C,–,-72,–,–
COc1ccc(CCNC(=O)CSc2ccc3nnc(CCNC(=O)c4ccc(C)cc4)n3n2)cc1OC,–,–,?,6.5µM
CC(NC(=O)c1cccnc1)C(c1ccccc1)N1CCN(C)CC1 (centres undefined),–,-77.0,–,–
CC(=O)Nc1ccc(S(=O)(=O)N[C@@H](C)C(=O)N2CCN(C/C=C/c3ccccc3)CC2)cc1,–,–,–,–
CSc1ccc(CN(C)CC(=O)Nc2ccccc2C(=O)NC2CC2)cc1,–,–,–,–
Cc1ccccc1NC(=O)c1cc([N+](=O)[O-])ccc1NCCN1C(=O)CCC1=O,–,-159.0,–,–
O=C(NCCOc1ccccc1)C1CCC(=O)N(CCCN2CCCC2=O)C1 (centres undefined),–,–,–,–
CC(CC(=O)N1CCN(c2ccccc2)CC1)S(=O)(=O)c1ccc2c(c1)NC(=O)CO2 (centres undefined),–,–,–,–
N#CCc1ccc(NC(=O)c2cc(S(=O)(=O)N3CCOCC3)ccc2Cl)cc1,–,–,?,–
CSc1nc(Cl)c(Br)c(Nc2c[nH]c(=O)[nH]c2=O)n1,–,–,–,–
NC(=O)COc1ncnc2scc(-c3ccc(F)cc3)c12,–,–,–,–
Cc1c(C(=O)N2CCCCC2C)sc2nc3n(c(=O)c12)CCC3 (centres undefined),–,–,–,–
CN1C(=O)/C(=C/c2ccc3c(c2)OCO3)N=C1c1ccccc1,–,-122.6,?,?
Cc1ccccc1NC(=S)N(Cc1ccccc1)Cc1cccnc1,–,–,–,–
O=C1NC2(CCCCCC2)C(=O)N1Cc1ccc(F)cc1Cl,–,-126.8,–,–
CC(=O)c1cccc(S(=O)(=O)N2CCC(C(=O)Nc3cccc(C(=O)NC4CC4)c3)CC2)c1,–,–,–,–
COc1ccc(CCNC(=O)CSc2nnc(C(C)N(C)C)n2Cc2ccccc2)cc1OC (centres undefined),–,-71,–,–
O=C(NCCCn1ccnc1)/C(=C/c1ccc(Cl)cc1)NC(=O)c1ccccc1,-129,-105,–,–
COc1cccc(CN2CC(C(=O)NCCN3CCOCC3)CCC2=O)c1 (centres undefined),–,–,–,–
N#Cc1c2n(c3c(=O)n(CC(=O)c4ccc([N+](=O)[O-])cc4)cnc13)CCCCC2,-101.1,–,–,–
CC(Oc1cccc(Br)c1)C(=O)NNC(=O)CCS(=O)(=O)c1ccccc1 (centres undefined),–,-102.1,–,–
COc1ccc(OC)c(C(=O)COC(=O)c2[nH]c(C)c(C(C)=O)c2C)c1,–,–,–,?
COc1ccc(C(CCNCc2ccc(OC(C)C)cc2)c2ccccc2OC)cc1 (centres undefined),-88,-90,–,–
Nc1nc(N)nc(C2C=CCCC2)n1 (centres undefined),–,–,–,–
Cc1ccc(C(=O)NNC(=O)C2CCN(S(=O)(=O)c3ccc(C)cc3)CC2)cc1,–,–,–,–
SMILES,hERG WT inh,KCNH2 3.1 block,Rango complex inh,Rango dissoc inh
O=C(NNC(=O)c1cncc(Br)c1)c1ccncc1,–,–,–,–
CC1=C(C(=O)Nc2cccc(C(=O)NC(C)c3ccccc3)c2)SCCO1 (centres undefined),–,–,–,–
Cc1ccc(S(=O)(=O)N2CCOCC2)cc1C(=O)NC1=NCCS1,–,–,–,–
Cc1oc(-c2ccccc2Cl)nc1CS(=O)CC(=O)NC1CC1 (centres undefined),-260.9,–,–,–
O=C(NCCCn1ccnc1)/C(=C\c1cccnc1)NC(=O)c1ccccc1F,–,–,–,–
CC(NS(=O)(=O)c1ccc(Cl)cc1)C(=O)N1CCOCC1 (centres undefined),–,–,–,–
O=C(Nc1nccs1)c1cc2sccc2n1Cc1ccc(F)cc1,–,–,–,–
CN1C(=O)C(=O)/C(=C(/O)c2ccccc2)C1c1ccc(Br)cc1 (centres undefined),–,–,–,–

# Screening results (PubChem BioAssay)
